Compounds with a hit are over-represented: about 7.5% of the library has one in this group of screens.
NPC1 prom act = qHTS Assay for NPC1 Promoter Activators. Huh7 NPC1 promoter luciferase reporter, 24 h. AID 485313, 2010. actives 2.4% (n = 320,000). Potency, µM (doses to about 9.22 µM), for inactives: at the top dose activation, usual class: activators; further: % of control where 0% means no effect; nearly all actives have a fitted effect of over 60% in size
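Stably transfected Huh7 (NPC1 promoter→luciferase), 1500 cells/well in Opti-MEM + 10% FBS, 2 h settle, then compound 24 h at 37 °C. Luminescence after 10 min with Amplite reagent.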
KinaseGlo FLuc = Counterscreen for Luciferase (Kinase-Glo TM) Inhibition; Luciferin 4-monooxygenase (Photuris pensylvanica), Q27757; Kinase-Glo luciferase, ATP luminescence, 8 min; Potency, µM (highest dose often 38.3 µM), for inactives: at the highest dose activity change, negative = inhibition, usual class: inhibitors; actives 0.28% (n = 200,000); AID 1379, 2008; further: on the % scale 0 is the no-effect control and ±100 the full control effect; nearly all actives have a fitted effect of over 60% in size
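Kinase-Glo luciferase light output from ATP and luciferin was measured with 10 uM ATP, within the enzyme's linear range. Buffer: 50 mM imidazole pH 7.2, 50 mM KCl, 7 mM MgCl2, 0.01% Tween 20, 0.05% BSA; luminescence read after 8 min at ambient temperature.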
ELG1 genotoxic = qHTS screen for small molecules that induce genotoxicity in human embryonic kidney (HEK293T) cells expressing luciferase-tagged ELG1. HEK293T ELG1-luciferase reporter, luminescence, 16 h. Potency, µM (highest dose often 46 µM), inactives show top-dose activity change, positive = activation, actives largely listed as activators. actives 1.3% (n = 330,000). AID 504466, 2011; further: % of control where 0% means no effect; nearly all actives have a fitted effect of over 60% in size
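After overnight (16 hr) compound treatment at 37 °C, ELG1-luciferase HEK293T cells were lysed with ONE-Glo; luminescence quantified 30 min later at room temperature.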
Rab9 prom act = qHTS Assay for Rab9 Promoter Activators. Huh7 Rab9 promoter-luciferase reporter, luminescence, 24 h. Potency, µM (highest dose often 9.22 µM), without a hit: top-dose activation, negative = inhibition, most hits filed as activators. actives 2.8% (n = 320,000). AID 485297, 2010; further: % of control where 0% means no effect; nearly all actives have a fitted effect of over 60% in size
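Quantitative HTS format; Huh7 Rab9-luciferase reporter cells (1500/well) receive compound 2 h post-plating, incubate 24 h at 37 °C, then get luciferase reagent for 10 min before luminescence reading.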
FLuc modulator = qHTS profiling assay for firefly luciferase inhibitor/activator using purifed enzyme and Km concentrations of substrates (counterscreen for miR-21 project); Luciferin 4-monooxygenase (Photinus pyralis), P08659; purified FLuc, Km substrates, luminescence inhibition; Potency, µM (highest dose often 57.5 µM), inactives show at the top dose activity change, negative = inhibition, actives largely listed as inhibitors; actives 6.9% (n = 360,000); AID 588342, 2011;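 further: plate controls were vehicle for no effect and reference inhibitor for full effect; nearly all actives have a fitted effect of over 55% in size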
Target sequence (P08659 whole entry, looked up): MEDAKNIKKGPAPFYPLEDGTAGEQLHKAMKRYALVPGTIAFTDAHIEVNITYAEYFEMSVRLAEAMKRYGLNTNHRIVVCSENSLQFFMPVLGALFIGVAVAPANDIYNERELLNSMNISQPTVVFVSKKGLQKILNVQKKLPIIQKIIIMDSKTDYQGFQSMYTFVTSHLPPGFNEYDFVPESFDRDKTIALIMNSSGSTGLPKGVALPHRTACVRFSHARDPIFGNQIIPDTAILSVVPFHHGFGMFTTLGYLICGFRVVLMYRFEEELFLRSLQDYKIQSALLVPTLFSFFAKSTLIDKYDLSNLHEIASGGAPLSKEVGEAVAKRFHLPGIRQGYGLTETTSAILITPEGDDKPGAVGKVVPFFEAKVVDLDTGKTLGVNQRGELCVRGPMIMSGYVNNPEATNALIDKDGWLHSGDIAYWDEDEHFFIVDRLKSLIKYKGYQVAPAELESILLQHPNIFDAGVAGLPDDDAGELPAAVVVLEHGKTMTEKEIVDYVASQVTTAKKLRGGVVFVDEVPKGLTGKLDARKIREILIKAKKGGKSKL
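Purified P. pyralis luciferase (10nM final) with 10uM D-luciferin and 10uM ATP (Km levels) in 50mM Tris acetate pH 7.5, 10mM Mg acetate, 0.01% Tween-20, 0.05% BSA; qHTS 6-point titration, ~60 µM downward; luminescence read.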
SMN2 splice up = qHTS Assay for Enhancers of SMN2 Splice Variant Expression; HEK293 SMN2-luciferase splicing reporter, luminescence, 30-36 h; AID 1458, 2008; actives 2.8% (n = 210,000); Potency, µM (top dose mostly 46.1 µM), for the others: top-dose activity change, positive = activation, hits mostly activators; further: % of control where 0% means no effect; nearly all actives have a fitted effect of over 55% in size
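HEK293 cells carry an SMN2 […]–luciferase reporter in which exon 7 inclusion puts luciferase in frame. Cells were plated 10-12 h before compound addition, then incubated 30-36 h at 37C. ONE-Glo luminescence was read; sodium butyrate at 4.5 mM final served as control.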
* = called active by the depositor; ? = inconclusive; . = no result given. The call rests on the fitted dose curve; in most records, active means well fitted curve in the direction sought with a large enough effect; inconclusive means small, poorly fitted or top-dose-only effect, or another doubt; inactive means no such curve, though single readings can be large; an effect the other way counts as inactive or inconclusive. Potency means the concentration at half of the fitted maximal effect.

SMILES	NPC1 prom act	KinaseGlo FLuc	ELG1 genotoxic	Rab9 prom act	FLuc modulator	SMN2 splice up
COc1cccc(-c2ccc3c(N)c(C(=O)NCc4ccc(Cl)cc4)sc3n2)c1	.	.	.	.	-7.7%	7.8%
O=C(N/N=C/c1c[nH]c2ccccc12)c1ccc([N+](=O)[O-])cc1Cl	-7.4%	.	-0.8%	0.0%	?	.
O=C(O)c1cc(N/N=C/c2ccc(-c3ccccc3)cc2)ccc1Cl	0.0891µM*	.	0.461µM*	0.1µM*	0.757µM*	.
O=C(/C=C/c1cccc(Cl)c1)Nc1ccncc1	0.6%	-4.3%	2.9%	24.4%	16.9µM*	-0.9%
CC(C)n1c(NCc2nc3ccccc3n2C)nc2ccccc21	-0.3%	5.7%	-2.4%	1.6%	-18.4%	-3.2%
O=C(Nc1nc(-c2cccs2)c(C(=O)C(F)(F)F)s1)c1ccccc1	-0.2%	-2.1%	-0.8%	-10.6%	16.9µM*	-91.8%
COc1ccc(-n2nnc3c(SCC(=O)NCC4CCCO4)ncnc32)cc1 (stereo unspecified)	-3.9%	-8.8%	1.6%	-1.8%	10.7µM*	-0.5%
O=C(Nc1ccccc1Cl)c1ccccc1	19.4%	-1.1%	?	22.1%	-19.0%	-18.9%
Cc1ccc2c(c1)sc1nc(-c3cc4ccccc4oc3=O)cn12	.	.	.	.	0.426µM*	-12.2%
CC(=O)c1ccc(NC(=O)NC2CCCCCCC2)cc1	1.58µM*	.	8.2µM*	1.78µM*	12µM*	.
Cc1ccc(C)c(CN2CCC(CNC(=O)C(CC(C)C)N3Cc4ccccc4C3=O)CC2)c1 (stereo unspecified)	.	.	.	.	5.2%	.
CN(Cc1ccccc1)c1nc2c(S(=O)(=O)c3ccccc3)nnn2c2ccsc12	.	.	.	.	7.0%	.
O=C(Cc1ccc(Cl)c(Cl)c1)N/N=C/c1cccnc1	0.0%	.	-0.7%	-2.3%	0.2%	.
CN(c1nc(-c2ccc(Br)cc2)cs1)C1CCS(=O)(=O)C1 (stereo unspecified)	?	-0.9%	4.9%	?	23.9µM*	18.3%
O=C(c1ccco1)N1CCC2(CC1)CN(c1ccccc1)C2	.	-2.7%	.	.	.	-36.6%
CCOc1ccc2ccccc2c1/C=N/NC(=O)c1ccncc1	-0.4%	.	9.8%	-0.5%	13.5µM*	.
C/C(N)=C(/C#N)C(=O)COC(=O)c1cc2c(s1)CCC(C)C2 (stereo unspecified)	-2.2%	-0.7%	?	-2.3%	16.9µM*	20.5%
C/C(=N\OC(=O)c1ccc(OC(C)C)cc1)c1ccc(C)c(C)c1	1.4%	-2.9%	12.7%	13.2%	13.5µM*	-24.5%
CN(C)c1ccc(C(=C2C=CC(=[N+](C)C)C=C2)c2ccc(N(C)C)cc2)cc1	.	5.01µM*	.	.	.	-54.4%
CSc1ccccc1NC(=O)Nc1cccc(F)c1	15.6%	.	1.3%	?	21.3µM*	.
Cc1ccc(NC(=O)CCCn2c(=O)c3cccn3c3cccnc32)cc1C	.	.	.	.	3.3%	.
CCN1C(=O)/C(=C/C=C2/CCCN2C)OC1=S	3.16µM*	-6.9%	?	?	?	.
Cc1ccc(OCCn2nc3ccccc3n2)c(C)c1	12.0%	2.4%	18.4µM*	18.2%	?	3.3%
Cc1ccc(NC(=S)N2CCCC(c3nc4ccc(C)cc4[nH]3)C2)c(C)c1 (stereo unspecified)	1.0%	-1.6%	-7.2%	0.2%	-8.0%	-4.5%

Bioassay records as filed in PubChem.
